In all, about 5,600 compounds went through this assay and about 4,400 (79%) were called active. Cut-off read from the data, not from the text of the source: active = inhibition above about 27%; inactive = the rest. The set was probably picked from earlier hits. Not all results are given here.
Target: Fructose-bisphosphate aldolase (Mycobacterium tuberculosis (strain ATCC 25618 / H37Rv)) (UniProt P9WQA3)
Assay: M. tuberculosis aldolase blockers, biochemical, fluorescence, strain H37Rv, confirmation (AID 651616);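 note: 0% = vehicle wells and 100% = reference inhibitor wells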
Conditions: purified M. tuberculosis FBA, fluorescence read-out, at 1 µM, hits give high values

Fructose-bisphosphate aldolase (Mycobacterium tuberculosis (strain ATCC 25618 / H37Rv)), sequence (P9WQA3 whole entry, looked up): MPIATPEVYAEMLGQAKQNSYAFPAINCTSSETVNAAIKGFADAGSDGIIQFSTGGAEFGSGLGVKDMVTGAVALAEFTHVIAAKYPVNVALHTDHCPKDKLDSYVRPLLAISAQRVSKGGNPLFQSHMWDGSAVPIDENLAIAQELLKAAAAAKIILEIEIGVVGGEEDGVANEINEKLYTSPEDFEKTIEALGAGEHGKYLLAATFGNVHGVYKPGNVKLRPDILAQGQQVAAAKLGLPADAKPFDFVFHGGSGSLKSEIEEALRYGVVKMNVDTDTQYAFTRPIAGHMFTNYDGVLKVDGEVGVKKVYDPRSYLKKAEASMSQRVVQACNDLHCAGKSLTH

Question: `Cc1cc(C)c2nc3nc(C)cc(C)c3c(N)c2c1` was tested. Which inhibition did it give?
Answer: 41.1% (active)

Question: For `Cc1coc2c1c(C)cc1oc(=O)c(CC(=O)NCC(=O)N[C@H](C(=O)O)C(C)C)c(C)c12`, which inhibition is on record?
Answer: 52.1% (active)

Question: With `Cc1ccc2nc(-c3ccco3)c(Cc3cccc(Cl)c3)n2c1` as the molecule, how does the inhibition read?
Answer: 94.1% (active)

Question: For `COc1ccc(C2CC(c3cccs3)=NN2c2ccccc2)cc1` (configuration not stated), which inhibition is on record?
Answer: 38.9% (active)

Question: With `CCN(C(=O)Nc1cccc2ccccc12)c1ccccc1` as the molecule, how does the inhibition read?
Answer: 164% (active)

Question: Which inhibition does the source give for `CN(C)Cc1c(O)ccc2c(=O)c(-c3ccccc3Cl)coc12` here?
Answer: 9.64% (inactive)

Question: For `Cc1cc(C)c2c(n1)sc1c(=O)n(-c3ccccc3)c(=O)[nH]c12`, which inhibition is on record?
Answer: 75.8% (active)

Question: For `CC(C)n1c(-c2cccs2)nc2ccccc21`, which inhibition is on record?
Answer: 87% (active)

Question: Which inhibition does the source give for `CC(C)(C)NC(=O)COc1ccc(CNc2ccc3[nH]c(=O)[nH]c3c2)cc1` here?
Answer: 1.48% (inactive)

Question: Which inhibition does the source give for `COc1ccc(C2NC(=O)c3ccccc3N2)cc1` (configuration not stated) here?
Answer: 146% (active)

Question: `CCCCN(CCCC)CC(O)Cn1c2ccccc2c(=O)c2ccccc21` (configuration not stated) was tested. Which inhibition did it give?
Answer: 113% (active)

Question: For `Oc1ccc(Br)cc1C=Nc1ccc2[nH]ncc2c1`, which inhibition is on record?
Answer: 79.1% (active)

Question: `O=C(Nc1ccc(-c2nnc(-c3ccccc3)o2)cc1)C1CCCO1` (configuration not stated) was tested. Which inhibition did it give?
Answer: 1.4% (inactive)

Question: Which inhibition does the source give for `COc1ccccc1-c1oc2ccccc2c1C#CCCCCO` here?
Answer: 170% (active)

Question: Which inhibition does the source give for `CCCN(C(=O)CSc1nnc(N)s1)c1c(N)n(Cc2ccccc2)c(=O)[nH]c1=O` here?
Answer: 59.2% (active)

Question: With `COCCCNC(=O)/C(C#N)=C/c1c(N2CCCCCC2)nc2ccccn2c1=O` as the molecule, how does the inhibition read?
Answer: 60.9% (active)

Question: How did the inhibition turn out when `Cc1noc(C)c1COc1ccc2ccc(=O)oc2c1` was run?
Answer: 55.1% (active)

Question: How did the inhibition turn out when `CCc1ccc(-c2cc(C(=O)NCc3ccco3)c3ccccc3n2)s1` was run?
Answer: -6.79% (inactive)

Question: With `COc1ccc(-n2cc(CNC3CCOCC3)c(-c3cccc(F)c3)n2)cc1` as the molecule, how does the inhibition read?
Answer: 18.8% (inactive)

Question: `COCCCNC(=S)N(CCN(C)C)Cc1cc2cc3c(cc2[nH]c1=O)OCCO3` was tested. Which inhibition did it give?
Answer: 43.2% (active)

Question: How did the inhibition turn out when `CC(C)(C)OC(=O)NNc1c2ccccc2nc2ccccc12` was run?
Answer: -3.52% (inactive)

Question: Which inhibition does the source give for `COc1ccc(C2CC(c3cccs3)=NN2c2ccc(F)cc2)cc1OC` (configuration not stated) here?
Answer: 101% (active)

Question: For `Cn1nc(-c2ccc(Cl)cc2)c2cc(C(=O)NCc3ccco3)sc21`, which inhibition is on record?
Answer: 47.8% (active)

Question: `COCc1cc(=O)oc2cc(NS(=O)(=O)c3ccc(C)cc3)ccc12` was tested. Which inhibition did it give?
Answer: 62.7% (active)

Question: `COc1ccc(-n2cc(CN(C)Cc3n[nH]c(=O)[nH]3)c(-c3cccc(F)c3)n2)cc1` was tested. Which inhibition did it give?
Answer: 44.3% (active)

Question: With `COc1ccccc1C(=O)Nc1ccc(OCC(=O)N2CCCCC2)cc1` as the molecule, how does the inhibition read?
Answer: 183% (active)

Question: Which inhibition does the source give for `CCC(=O)Nc1ccc2nn(-c3ccc(F)cc3)nc2c1` here?
Answer: 88% (active)

Question: Which inhibition does the source give for `CCSc1nnc(-c2cc3c(s2)-c2ccccc2CC3)o1` here?
Answer: 76.8% (active)

Question: With `CCCc1cc(=O)oc2c(C)c(OCC(=O)N3CCC(C(=O)O)CC3)ccc12` as the molecule, how does the inhibition read?
Answer: -5.02% (inactive)

Question: `Cn1cc(-c2ccccc2)cc(C#N)c1=O` was tested. Which inhibition did it give?
Answer: 79.6% (active)

Question: For `COc1nc(N=C(N)N)nc2c(C)cccc12`, which inhibition is on record?
Answer: 108% (active)

Question: `Cc1cc(C)c2c(n1)nn1c(-n3ccnc3)cc(C)nc21` was tested. Which inhibition did it give?
Answer: -3.81% (inactive)

Question: How did the inhibition turn out when `COc1ccc(-c2oc3ncnc(NCCCO)c3c2-c2ccc(OC)cc2)cc1` was run?
Answer: 51.9% (active)

Question: With `CC(C)Cn1c(N)c(C(=O)NCc2cccs2)c2nc3ccccc3nc21` as the molecule, how does the inhibition read?
Answer: 41.1% (active)

Question: How did the inhibition turn out when `COCc1cc(=O)n2[nH]c(C)c(-c3ccccc3)c2n1` was run?
Answer: 50.6% (active)

Question: With `Cc1cc(C)c(-c2c(O)c3ccccc3n(C)c2=O)c(C)c1` as the molecule, how does the inhibition read?
Answer: 78.7% (active)

Question: How did the inhibition turn out when `Cc1ccc(Cn2c(C)nc3c(c2=O)c2nc4ccccc4nc2n3Cc2ccco2)cc1` was run?
Answer: 55% (active)

Question: `Fc1ccc(COc2cccc(-c3n[nH]c(=S)o3)c2)cc1` was tested. Which inhibition did it give?
Answer: 169% (active)

Question: With `CCOC(=O)CSc1nc2c(c(=O)n(Cc3ccccc3Cl)c(=O)n2C)n1C` as the molecule, how does the inhibition read?
Answer: 48.6% (active)

Question: For `CCN(CC)CCCNC(=O)c1cc2c(=O)[nH]c3ccc(C)cc3c2s1`, which inhibition is on record?
Answer: 137% (active)

Question: Which inhibition does the source give for `C=CCn1c(N)c(C(=O)OCC(C)C)c2nc3ccccc3nc21` here?
Answer: 73.3% (active)

Question: Which inhibition does the source give for `Cc1c(CCC(=O)O)c(=O)oc2cc(OCc3ccc(Br)cc3)ccc12` here?
Answer: 4.1% (inactive)

Question: Which inhibition does the source give for `Cc1nc2c(-c3ccccc3)c(C)[nH]n2c(=O)c1Cl` here?
Answer: 105% (active)

Question: Which inhibition does the source give for `CCCC/C=C/c1cccc2nncn12` here?
Answer: 68.8% (active)

Question: Which inhibition does the source give for `O=C(CCC(=O)N/N=C/c1ccc(Br)o1)N/N=C/c1ccc(Br)o1` here?
Answer: 110% (active)

Question: Which inhibition does the source give for `CCOc1c2ccc(C(=O)NC3CCCc4ccccc43)cc2nn1CC` (configuration not stated) here?
Answer: 21.6% (inactive)

Question: With `CCOc1c2ccc(C(=O)NCc3ccc4c(c3)OCO4)cc2nn1C` as the molecule, how does the inhibition read?
Answer: 107% (active)

Question: For `Cc1nc2ccc(NC(=O)N3CCC(c4ccccc4)C3)cc2nc1C` (configuration not stated), which inhibition is on record?
Answer: 98.1% (active)

Question: Which inhibition does the source give for `CCC1C(=O)c2ccccc2N(C)C1=O` (configuration not stated) here?
Answer: 7.44% (inactive)

Question: With `CC(=O)c1sc2nc(SCC(=O)N3CCCCC3)[nH]c(=O)c2c1C` as the molecule, how does the inhibition read?
Answer: 76.2% (active)

Question: For `CCCc1nc2oc3c(=O)[nH]cnc3c2c2c1COC(C)(C)C2`, which inhibition is on record?
Answer: 108% (active)

Question: For `CC(C)c1nc(N2CCOCC2)c(C#N)c2c1COC(C)(C)C2`, which inhibition is on record?
Answer: 37.2% (active)

— PubChem BioAssay AID651616 (The Scripps Research Institute Molecular Screening Center, 2012)
